In the supplement of paper PMC6555819:

Assays:
Assay in all cases: PBM binding z-score (relative to random genomic background probes); higher = stronger binding; sequences stand for … in GC…GCGATTGACAGCGTAGAATGAAGG
[1] = test system: RARb homodimer (NR concentration 270 nM)
How it was run: (§1)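 Ligand-free nuclear receptor dimers were bound for 1 h to custom Agilent 4×180K protein-binding microarrays. Detection used antibodies against each partner (one per run). Binding z-scores rest on regression-normalized fluorescence, with random background probes as the reference.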

[2] = test system: RARg:RXRa (NR concentration 270 nM, RXRa partner concentration 90 nM)
How it was run: as §1

[3] = test system: RARg homodimer (NR concentration 270 nM)
How it was run: as §1

[4] = test system: RXRa DBDmut IVT, anti-RXR (DBD mutation: RXRa K156A/R161A, NR concentration 90 nM)
How it was run: as §1

[5] = test system: RXRa homodimer (NR concentration 180 nM)
How it was run: as §1

[6] = test system: THRa:RXRa (NR concentration 90 nM, RXRa partner concentration 90 nM)
How it was run: as §1

[7] = test system: THRa homodimer (NR concentration 90 nM)
How it was run: as §1

[8] = test system: VDR homodimer (NR concentration 270 nM)
How it was run: as §1

Row | Sequence | PBM binding z-score [1] | PBM binding z-score [2] | PBM binding z-score [3] | PBM binding z-score [4] | PBM binding z-score [5] | PBM binding z-score [6] | PBM binding z-score [7] | PBM binding z-score [8]
1 | TCTGCTAGGTCAACTATGGTCAGCTAATCTGCTA | 3.57 | 4.26 | 5.22 | 1.45 | 3.13 | 3.87 | 0.915 | 0.149
2 | GATACAGGGTCAAGGCCATAGTACGCGTATTGAT | 3.69 | 5.34 | 5.15 | 2.44 | 5.52 | 3.54 | 1.52 | 2.22
3 | ACAGACAGGTGATTAAGGTAACTCAGGCTATCAT | 0.49 | 0.29 | 0.554 | 0.282 | 0.366 | 2.77 | 1.93 | 0.0908
4 | GATACAGGGTTAGCTAGAGGCCAGAGTATGGAAA | 0.99 | 3.12 | 0.756 | -0.477 | 0.857 | 1.23 | -0.252 | 0.162
5 | CGTCCAAGGTCAGAGAGGGCAGTGAATGCCGAGT | 4.41 | 4.86 | 5.33 | 3.24 | 3.8 | 3.96 | 1.86 | 3.51
6 | TCGAGTAGGTTACAAATGGGGCATTCAGCTTTCT | 0.369 | 0.68 | 0.323 | 0.884 | 0.39 | 0.1 | -0.394 | -0.133
7 | TCGAGTAGGTTAGTCGGGGGATTCAGCCAACATA | 0.341 | 0.199 | 0.0266 | 0.48 | 0.178 | 1.25 | 0.267 | 0.183
8 | GGAACGAGGGCAAAGTCGATAGCATCTGTCGACG | 0.649 | 0.932 | 0.988 | 2.53 | 0.723 | 0.62 | -0.445 | 1.19
9 | TAGCCCAGGTCATGCGGGCCAGTATAGTGTCGGC | 2.94 | 4.07 | 3.99 | 1.22 | 3.45 | 3.85 | 2.4 | 1.49
10 | CCGACTGGGGCATAAGGTAACCATAAGCCAGCCC | 0.572 | 0.385 | 0.436 | -0.779 | 0.252 | 1.72 | 1.34 | -0.312
11 | CTCGAAAGGCCGGTTGAGGTGAGTATACGGATAA | 0.451 | 0.273 | 0.383 | -0.239 | -0.037 | 3.54 | 0.438 | -0.821
12 | TCGAGTAGGTTACCCATGGGGCATTCAGCTTTCT | 0.802 | 1.61 | 0.414 | 0.106 | 0.689 | 0.2 | -0.507 | -0.557
13 | TCTAGCAAGCCAGAGGGTCACTCAAGAGGTACGG | 2.11 | 1.94 | 1.39 | -0.198 | 2.18 | 1.43 | -0.484 | 0.431
14 | CCAGACATGTGAAAGGTAACTCAGTCTGGTACGC | 0.0662 | 0.308 | 0.362 | 0.289 | 0.767 | 0.162 | -0.146 | 0.204
15 | GCTGCTAGGTCAGGTAGGTCAGCTAACGGGTACG | 4.09 | 4.09 | 4.85 | 0.899 | 2.38 | 2.78 | 0.866 | 0.966
16 | CCTTACGGGTCACTGACAGGTTGTAGCATTTGGA | 3.13 | 5.06 | 4.23 | 2.01 | 4.67 | 2.65 | 0.174 | 0.754
17 | ATCTCTAGGTAAAGTTCAGGGAAAGATCGATAGA | 2.7 | 2.5 | 2.77 | 1.38 | 1.98 | 1.61 | 0.441 | 2.18

Row | Sequence | PBM binding z-score [1] | PBM binding z-score [2] | PBM binding z-score [3] | PBM binding z-score [4] | PBM binding z-score [5] | PBM binding z-score [6] | PBM binding z-score [7] | PBM binding z-score [8]
18 | GGAACGAGGGCAAAGTTTATAGCATCTGTCGACG | 1.8 | 2.31 | 2.04 | 2.61 | 2.22 | 1.63 | -0.279 | 2.22
19 | TAGACTAGGTCAGATCGGGCCAGTATACGCTATA | 1.99 | 2.46 | 3.56 | -0.416 | 1.24 | 3.92 | -0.175 | -0.33
20 | AGAATGAGGTTATTAAGATCAGTGAATTGCGGTC | 0.636 | 1.21 | 0.905 | 2.02 | 1.67 | 2.17 | 0.753 | 1.09
21 | TGAATGCGGTTAAAGATCAGGGAACGTGGCGTCG | -0.707 | -0.0436 | -0.136 | -0.853 | 0.338 | -0.164 | -0.454 | -0.55
22 | GCGTCTGGGGCAAAGCAGGTTACCATAAGGTTGG | 1.13 | 0.435 | 0.815 | -0.387 | 0.339 | 3.04 | 0.0693 | -0.358
23 | GCGACTGGGGAATCAGCAGGTTACCATAACTTAA | 0.164 | -0.241 | -0.452 | -0.352 | 0.0152 | 0.249 | -0.272 | -0.345
24 | CAGACTAGGTCAAGGTCAAAGTCGGTTTGTGCCA | 5.11 | 6.12 | 6.67 | 2.61 | 6.04 | 4.32 | 3.45 | 4.18
25 | AGACCGAGGGCAATGAGTTGATAGCACGGGTGGC | 0.894 | 0.934 | 1.36 | 1.31 | 0.545 | 0.481 | -0.368 | 3.16
26 | CAAACTAGGCCACAGAGGTCAAAGTCCGTGCGTA | 4.87 | 5.71 | 4.91 | 2.16 | 6.16 | 3.95 | 1.62 | 4.03
27 | CCTACCAGGCCAATCTGGGTCACTCAAGGCTTGA | 2.5 | 1.37 | 1.64 | -0.157 | 1.01 | 3.84 | 1.34 | 0.435
28 | ACTATTAGTTGAGACGAGGGCAACCGATAGGTTG | 1.2 | 0.833 | 0.861 | 0.5 | 0.75 | 2.7 | 0.226 | 0.728
29 | CCTGCTGGGTCAATGGTCAGCTAAAGCAGCTCGC | 2.5 | 3.24 | 3.33 | 0.787 | 2.48 | 1.26 | -0.14 | -0.211
30 | AGAATGAGGTTATTAAGATCGGGGAATTGCGGTC | 0.767 | 0.927 | 0.627 | 2.18 | 1.38 | 2.2 | 0.74 | 1.27
31 | TCATATAGTTAAAGGTGAAAGTCGAACGATATGA | 1.34 | 1.47 | 1.18 | 0.551 | 2.08 | 1.23 | -0.586 | -0.0826
32 | CCTTACGGGTGACTCCAGGTTATAGCATCGGAGT | 0.532 | 0.648 | 0.639 | -0.594 | 0.973 | 3.65 | 0.215 | 0.0105
33 | ATCGAAAGGTCGAAGGTGAATATACCCACCCGAA | 2.61 | 4.63 | 3.68 | 1.35 | 5.69 | 2.52 | 0.227 | 0.834
34 | CCTACTGGCCCACGAAAGGTCATTGATTCAGTGA | 4.47 | 4.32 | 3.95 | 0.693 | 4.79 | 3.02 | 1.16 | 2.69
